Structures are written as SMILES. Screen size: about 210,000 compounds; about 5,900 (2.8%) were called active. Inconclusive results (about 5%) are left out. What follows is part of a selection rich in actives, with near analogues and random picks from the rest. Values without a mark were called inactive. The call rests on the fitted dose curve; in most records, active means well fitted activation curve with a large enough effect; inconclusive means small, poorly fitted or top-dose-only effect; inactive means no such curve, though single readings can be large or run the other way.
Potency means the concentration at half of the fitted maximal effect.

The assay can be described thus: qHTS Assay for Enhancers of SMN2 Splice Variant Expression. Further: nearly all actives have a fitted effect of over 55% in size. On activity change, positive = activation: % of control where 0% means no effect. To be noted: HEK293 SMN2-luciferase splicing reporter, luminescence, 30-36 h; series mostly up to 46.1 µM; activity change, positive = activation: at the top concentration. In outline: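 qHTS luciferase splicing reporter: luminescence rises when SMN2 exon 7 is included in transfected HEK293 cells. Compound exposure lasted 30-36 h at 37C, with 4.5 mM final sodium butyrate as control, followed by a ONE-Glo read.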
In general terms: qHTS replaces the single test concentration by a dilution series.
For the compound `COc1ccc2oc(-c3cccc(NC(=O)CSc4ccc(Cl)cc4)c3)nc2c1`, the Potency was 8.91 µM (active). On to `CCOc1cccc(/C=C/c2ccc3ccccc3n2)c1OC(C)=O`, for which the Potency was 1.58 µM (active).

With `O=S(=O)(Nc1ccccn1)c1ccc(Oc2ccccc2)cc1`, the “activity change, positive = activation” value was 6.26%. On the same count and under the same terms, the result for `COc1ccccc1C(=O)n1nc(-c2ccccc2)nc1N` reads 16.8%; that for `COc1ccc2c(c1OC)C(=O)OC2Nc1nc(-c2ccccc2)cs1` (stereo not given), 26.9%.

In the case of `Cc1ccc(-c2nn(CCC(=O)Nc3ccc(OC(F)(F)F)cc3)c(=O)c3ccccc23)cc1`, the “activity change, positive = activation” value is -2.18%. On the same count and under the same terms, the value for `CC(c1ccco1)N(C(=O)Nc1ccccc1)C1CCCCC1` (stereo not given) was 1.7%; that for `Cc1cccc(CC(=O)N2CC(=O)Nc3ccc(F)cc3C2c2ccccc2)c1` (stereo not given) was -3.94%. `CN(c1ccc(C(=O)NCc2ccccn2)cc1)S(C)(=O)=O`: the “activity change, positive = activation” value was 2.3%.

As to `CSc1nc2ccc(NC(=O)c3c(F)cccc3F)cc2s1`, the Potency is 12.6 µM (active). Take `O=C(Nc1ccccc1)c1ccccc1NC(=O)C(F)(F)F`: the Potency is 10 µM (active). Take `COc1ccccc1OCCNC(=O)c1cc([N+](=O)[O-])cc([N+](=O)[O-])c1`: the “activity change, positive = activation” value is 5.17%. On the same count and under the same terms, the result for `COc1cccc2c1cc1c(=O)n(CC(=O)N3CCN(c4ccccc4)CC3)nc(C)n12` reads -9.99%; that for `COc1ccc(-c2noc(CCC(=O)N(C)c3ccccc3C)n2)cc1`, -11.4%; that for `Cn1c(COc2ccccc2C(C)(C)C)nc2ccccc21`, 0.0855%. For `COc1ccc(-c2noc(CSc3nnc(-c4ccccc4)n3-c3ccc(F)cc3)n2)c(OC)c1`, the “activity change, positive = activation” value is 27.6%.

Turning to `O=C(Nc1nc(-c2ccncc2)cs1)C1COc2ccccc2O1` (stereo not given), the “activity change, positive = activation” value is 14.3%. Regarding `CC(=O)Nc1ccc(/C=N/NC(=O)c2cccs2)cc1`, the Potency is 17.8 µM (active). Consider `Cc1nn(C(=O)c2ccoc2C)c(N)c1-c1ccccc1`, for which the Potency was 12.6 µM (active). As for `Nc1ncc(-c2cc3ccccc3oc2=O)s1`, the Potency was 15.8 µM (active). `CNC(=S)N1N=C(c2ccccc2)CC1c1ccc(Br)cc1` (stereo not given): the “activity change, positive = activation” value is -10.1%. On the same count and under the same terms, the result for `COc1cccc2sc(NNC(=O)c3nc4ccccc4s3)nc12` reads -52.6%. On the same count and under the same terms, the result for `CCC1CCCCN1Cc1c(O)ccc2c(=O)c(Oc3ccccc3Cl)c(C(F)(F)F)oc12` (stereo not given) reads -6.73%.

With `CCOC(=O)N1CCC(NC(=O)c2ccc3nc(N4CCOCC4)sc3c2)CC1`, the “activity change, positive = activation” value is -24.2%. The same measure, in the same setting: the value for `COc1ccc(C2NC(=O)N(C)C3=C2C(=O)N(c2ccc(C(=O)O)cc2)C3)cc1` (stereo not given) was -7.2%. Consider `CCCOc1ccccc1C(=O)NCCCC(=O)O`, for which the “activity change, positive = activation” value was -16.9%. The same measure, in the same setting: the result for `COCCNc1ncnc2ccc(-c3ccccc3CN(C)C)cc12` reads 5.05%. Turning to `Cc1ccc2nc(-c3ccc(NC(=O)CN(C)S(=O)(=O)c4ccccc4)cc3)sc2c1`, the Potency is 1 µM (active).

In the case of `Cc1cc(-c2csc(N)n2)c(C)n1Cc1ccccc1`, the “activity change, positive = activation” value was -2.13%. `CSc1ccc(/C=N/NC(=O)c2cccc(Cl)c2)cc1`: the Potency was 10 µM (active). As for `FC(F)(F)c1cnc(Oc2ccccc2-c2nnc(-c3ccc(Cl)cc3)o2)c(Cl)c1`, the “activity change, positive = activation” value was -27.6%.

`COc1ccc(NC(=O)CNC(=O)Cn2ccc3ccccc3c2=O)c(OC)c1`: the “activity change, positive = activation” value was 14.1%. The same measure, in the same setting: the result for `Cc1ccc(-n2nc3cc(C)c(NC(=O)c4cccnc4)cc3n2)cc1` reads -15.4%.

As to `Cc1ccc(NC(=S)NC(=O)c2ccc(-c3ccccc3)cc2)c(C)c1`, the “activity change, positive = activation” value was -42.6%. As to `c1ccc(Nc2nc(-c3ccncc3)cs2)nc1`, the Potency is 12.6 µM (active). For the compound `O=C(Cc1cccc2ccccc12)NCCC1=CCCCC1`, the “activity change, positive = activation” value was -1.2%. Regarding `CCCc1nc2c(c(=O)c3ccccc3n2C)c(=O)n1C1CCCCCC1`, the “activity change, positive = activation” value was -22.8%. Same read-out and setting: the value for `Cc1ccccc1C(=O)N(Cc1ccc(N(C)C)cc1)CC1CCCO1` (stereo not given) was 5.65%; that for `CCc1cccc(OC2OC(CO)C(O)C(O)C2NC(C)=O)c1` (stereo not given) was 26.1%. Same read-out and setting: the value for `CCC(=O)N1CCc2cc(S(=O)(=O)NC(Cc3ccccc3)C(=O)NCc3ccccc3)ccc21` (stereo not given) was -8.71%; that for `Cc1ccc(NN=C2C(=O)OC(C)(C)OC2=O)c(C)c1` was 29.2%. On the same count and under the same terms, the result for `CCOC(=O)c1ccc(NC(=O)CCn2c(=O)oc3ccccc32)cc1` reads -14.6%; that for `CCCOc1ccc(CNC(=O)C2CCN(c3nn4c(=O)cc(C)nc4s3)CC2)cc1`, 11.9%.

For the compound `O=C(CCS(=O)(=O)c1cc(Br)cc2c1N(C(=O)C1CC1)CC2)Nc1ccc(C(F)(F)F)cc1`, the “activity change, positive = activation” value is 1.62%.

For `CSc1ccc(/C=N\NC(=O)COc2ccc(Cl)cc2Br)cc1`, the “activity change, positive = activation” value was -16.2%. On to `Cc1nnc(SCC(=O)N2CCc3ccccc32)n1-c1ccccc1`, for which the “activity change, positive = activation” value is -11.7%. Regarding `O=c1c(O)c(Br)ccc2c(Br)c(O)c(O)c(O)c12`, the “activity change, positive = activation” value is 7.57%. As for `O=C(NCc1cccs1)c1ccc2c(c1)ncn2C1CCCC1`, the “activity change, positive = activation” value is -4.28%.

As to `CCCCOc1ccc(C(=O)Nc2cccc(-c3nc4ccccc4o3)c2C)cc1`, the “activity change, positive = activation” value is -5.83%.

`O=C(NC1(C(F)(F)F)N=C(c2ccccc2)N(C2CCCCC2)C1=O)c1ccccc1F` (stereo not given): the “activity change, positive = activation” value was 8.62%. Take `CCOc1ccc(N(Cc2ccccc2)C(=O)c2nc(S(C)(=O)=O)ncc2Cl)cc1`: the “activity change, positive = activation” value is -86.3%.

`O=C(Nc1cccc(NC(=O)c2ccco2)c1)c1cnccn1`: the “activity change, positive = activation” value was 2.47%. Still for that read-out and setting: the result for `N#Cc1ccc(CSc2nnc3ccccn23)cc1` reads 18.2%; that for `Cc1ccc(N2CC(c3nnc(Cc4ccccc4Cl)o3)CC2=O)cc1` (stereo not given), 9.41%. Regarding `CCOc1ccc(N(CC)C(=O)c2cc3c(=O)oc4ccccc4c3s2)cc1`, the “activity change, positive = activation” value is 8.87%. Same read-out and setting: the result for `Cn1c(=NC(=O)CSCC(=O)N2CCOCC2)sc2ccccc21` reads -1.7%; that for `O=C(Nc1cccc(-c2nnc(-c3ccccc3)o2)c1)C1CCCO1` (stereo not given), 29.6%. For the compound `Cc1ccc2nc(CC(=O)c3ccc4ccccc4c3)c(=O)[nH]c2c1`, the activity change, positive = activation is -3.77% [at 9.22 µM].

Turning to `O=C(CCn1c(=O)c2ccccc2n(Cc2ccc(Cl)cc2)c1=O)NCc1ccc2c(c1)OCO2`, the “activity change, positive = activation” value is 10.9%. As to `CC(C)c1ccc(Nc2nnc(SCC(=O)c3nnc(-c4ccccc4)o3)s2)cc1`, the Potency was 10 µM (active). As for `Cc1ccccc1Nc1nc(N)nc(CSc2ccccc2)n1`, the Potency was 14.1 µM (active). In the case of `COc1ccccc1OCc1nc2ccccc2s1`, the Potency was 3.16 µM (active).

On to `O=C(Cn1c(=S)nc2ccccn21)N1CCc2ccccc2C1`, for which the Potency was 12.6 µM (active).

Consider `CCOc1ccc(C(=O)/C=C/c2cn(CC(O)CN3CCCCCC3)c3ccccc23)cc1` (stereo not given), for which the “activity change, positive = activation” value was -12.8%. On to `O=C(NCCC1=CCCCC1)c1ccc2c(c1)N(Cc1ccccc1F)C(=O)c1ccccc1S2(=O)=O`, for which the “activity change, positive = activation” value is 9.24%.

These data come from PubChem BioAssay AID1458 (National Center for Advancing Translational Sciences (NCATS), 2008).
